Bioassay records from PubChem BioAssay.
Smad3 FoxH1 inh – inhibitors of human Smad3 transcription factor binding. P84022. TR-FRET Smad3/Dy647-FoxH1 peptide binding, europium anti-His. inhibition, % at 25 µM. 0.29% of 88,000 active. AID 630;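 active = compounds that reduce the energy-transfer binding signal between the protein and its labelled peptide by more than half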
Target sequence (P84022 whole entry, looked up): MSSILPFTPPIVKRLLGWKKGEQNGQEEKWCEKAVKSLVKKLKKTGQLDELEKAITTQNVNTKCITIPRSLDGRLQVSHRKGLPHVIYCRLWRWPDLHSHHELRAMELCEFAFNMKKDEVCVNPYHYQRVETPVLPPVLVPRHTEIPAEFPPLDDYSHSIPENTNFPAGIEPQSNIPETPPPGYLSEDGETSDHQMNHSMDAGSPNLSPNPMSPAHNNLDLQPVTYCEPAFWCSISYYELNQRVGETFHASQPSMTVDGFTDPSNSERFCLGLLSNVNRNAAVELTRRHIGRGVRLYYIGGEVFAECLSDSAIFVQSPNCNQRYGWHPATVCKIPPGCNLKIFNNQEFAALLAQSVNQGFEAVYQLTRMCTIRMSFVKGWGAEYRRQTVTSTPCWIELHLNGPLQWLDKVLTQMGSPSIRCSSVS
ERa SRC1 inh – blocks coactivator binding to human estrogen receptor alpha | AID 629 | inhibition, % at 25.6 µM | TR-FRET ER-alpha LBD / SRC-1 peptide, estradiol-bound | P03372 | 1.7% of 86,000 active; in the data active = inhibition above about 50%
ERb SRC1 inh – ER-beta (human) coactivator binding inhibition; Q92731; TR-FRET ER-beta LBD / SRC1-Cy5 peptide binding; receptor agonist-loaded with 1 µM estradiol; inhibition, % at 25.6 µM; 1.3% of 86,000 active; AID 633;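 active = compounds whose percent inhibition of the receptor-coactivator binding signal exceeds about 50% in the single-dose screen, limit read from the data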
ERa coact pot – ER-alpha (human) coactivator binding potentiation | P03372 | TR-FRET ERalpha-LBD/SRC-Cy5 coactivator binding, 2 h; 100 = basal binding, no effect | coactivator binding (% of control), % at 25.6 µM | 1.3% of 86,000 active | AID 639; in the data active = activity above about 200%;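 note: binding measured in presence of low estradiol as agonist stimulus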
Large screens that a line does not name were inactive; [ ] = dose if it differs, or a comment. Hits are enriched below; roughly 3.7% of the tested compounds scored in any of these assays.

CCOC(=O)c1ccc2nc(NC(=O)c3cccs3)sc2c1	ERa SRC1 inh 78[fluorescence artefact?], ERb SRC1 inh 54[fluorescence artefact?]
Cc1cc(C)n2nc(C(=O)OCC(=O)c3cc(C)n(C)c3C)nc2n1	ERb SRC1 inh 51[fluorescence artefact?]
CCc1nnc(NC(=O)C2Cc3ccccc3CN2S(=O)(=O)c2ccc(C)cc2)s1 (stereo unspecified)	none
Cc1ccc(Cn2c(=N)c(C(=O)NCc3ccco3)cc3c(=O)n4ccccc4nc32)cc1	ERa SRC1 inh 83.1[fluorescence artefact?], ERb SRC1 inh 56.4[fluorescence artefact?]
COc1ccc(C)cc1NC(=O)CSc1nnc(CC(=O)Nc2ccccc2C)n1C	none
COc1ccc(-c2nn(C)c(=O)c3ccccc23)cc1NC(=O)COc1ccc(C)cc1	ERa coact pot 487[fluorescence artefact?]
COC(=O)c1c(-c2ccncc2)csc1NC(=O)c1ccoc1C	ERa coact pot 321
COc1ccc2[nH]c3nc(SCc4nnc(-c5ccccc5)o4)nnc3c2c1	ERa SRC1 inh 85[fluorescence artefact?], ERb SRC1 inh 52[fluorescence artefact?]
CC(C)(C)c1ccc(OC(=O)Nc2ccc(O)c(C(=O)O)c2)cc1	Smad3 FoxH1 inh 65.3 (no result: ERa SRC1 inh, ERb SRC1 inh, ERa coact pot)
O=C(Cn1c(=O)n(Cc2ccccc2)c(=O)c2ccccc21)NCc1ccco1	none
CC1CC(C(F)(F)C(F)(F)F)n2nc(C(=O)O)cc2N1 (stereo unspecified)	ERa SRC1 inh 64, ERb SRC1 inh 76[fluorescence artefact?]
Nc1cc(N)cc(-c2nc3ccccc3[nH]2)c1	none
CCOC(=O)Cn1c(CN2CCN(c3cccc(Cl)c3)CC2)nc2c1c(=O)[nH]c(=O)n2C	ERb SRC1 inh 71[fluorescence artefact?]
COc1ccccc1NC(=O)Oc1ccc(NC(=O)c2ccco2)cc1	ERa SRC1 inh 60[fluorescence artefact?], ERb SRC1 inh 66[fluorescence artefact?]
CCOC(=O)c1ccc(CC(=O)c2ccc(O)cc2O)o1	none
O=C(O)c1ccccc1C(=O)N1CCN(c2cccc(Cl)c2)CC1	none
CCC(C(=O)NCc1ccco1)n1nc(-c2ccc(OC)cc2)ccc1=O (stereo unspecified)	ERa coact pot 227.2[fluorescence artefact?]
COc1ccccc1NC(=O)COC(=O)c1ccc(S(=O)(=O)NCc2ccco2)cc1	none
O=C(NCCc1ccccc1)C1CCN(S(=O)(=O)c2cccnc2)CC1	ERa SRC1 inh 58[fluorescence artefact?]
O=C(N[C@]1(C(=O)O)C[C@H]1c1ccccc1)c1ccccc1	none (no result: ERa SRC1 inh, ERb SRC1 inh, ERa coact pot)
COc1ccccc1OCc1nnc(SCCN2CCOCC2)o1	none
CC(C)NC(=O)CN1C(=O)NC(CCc2ccccc2)C1=O (stereo unspecified)	ERa SRC1 inh 61[fluorescence artefact?]
CC1(C)NC(=O)N(CCOCCOc2c(Cl)cc(Cl)cc2Cl)C1=O	none
COc1cccc(CNC(=O)C2CCC(CNS(=O)(=O)c3cccc4nsnc34)CC2)c1 (stereo unspecified)	none
N#CCCn1c(SCC(=O)c2c[nH]c3ccccc23)nc2ccccc21	none
CC(Sc1ncnc2ccccc12)C(=O)Nc1ccc2c(c1)OCO2 (stereo unspecified)	none
COC(=O)c1cc2ccsc2n1CC(=O)Nc1ccc(N(C)C)cc1	ERa SRC1 inh 55
COC(=O)c1oc2nc(C)cc(C)c2c1N	ERa SRC1 inh 57[fluorescence artefact?]
O=C(c1nc2ccc([N+](=O)[O-])cc2[nH]c1=O)[C@@H](O)c1ccc2c(c1)OCO2	none (no result: ERa SRC1 inh, ERb SRC1 inh, ERa coact pot)
COc1ccc(NS(=O)(=O)c2ccc(N)c(C(=O)O)c2)cc1	ERa SRC1 inh 57[fluorescence artefact?]
O=C(NC1CCN(Cc2ccccc2)CC1)C1CCCN(c2nnc(-n3cccc3)s2)C1 (stereo unspecified)	none
CC(=O)N1CCN=C1SCc1ccccc1	ERa coact pot 263[fluorescence artefact?]
CSc1ccccc1NC(=O)c1ccccc1N(Cc1ccccc1)S(C)(=O)=O	ERb SRC1 inh 59
CCOC(=O)c1cc2c(=O)n3ccccc3nc2n(Cc2ccco2)c1=NC(=O)c1cccnc1	none
CCc1nnc2sc(-c3ccc(NC(=O)c4ccc5c(c4)OCCO5)cc3)nn12	ERa coact pot 326.0
COc1cccc(N2CCN(Cc3ccsc3)CC2)c1	none
NCCNC(=S)S	Smad3 FoxH1 inh 57 (no result: ERa SRC1 inh, ERb SRC1 inh, ERa coact pot)
c1ccc(CN2CC[C@@H](CNc3ncnc4ccccc34)C2)cc1	none (no result: ERa SRC1 inh, ERb SRC1 inh, ERa coact pot)
COc1cc(C(=O)Nc2sc3c(c2C(=O)NCc2ccco2)CCCC3)cc(OC)c1OC	none
C[C@]12CC[C@H](O)C[C@@H]1CC[C@H]1[C@H]2CC[C@]2(C)[C@@H]1CC[C@H]2c1cc(C(F)(F)F)n[nH]1	none (no result: ERa SRC1 inh, ERb SRC1 inh, ERa coact pot)
O=[N+]([O-])c1ccc([C@@H](Nc2ccccc2)c2ccc3cccnc3c2O)cc1	none (no result: ERa SRC1 inh, ERb SRC1 inh, ERa coact pot)
COc1ccc2cc(CN(CCCN3CCOCC3)Cc3nnnn3C3CCCC3)c(=O)[nH]c2c1	ERa coact pot 261.4[fluorescence artefact?]
O=C(CCSCCC(=O)NCc1ccco1)NCc1ccco1	ERa SRC1 inh 59.1[fluorescence artefact?], ERb SRC1 inh 56.8[fluorescence artefact?]
OC[C@@H]1O[C@H](N2CCN([C@@H]3O[C@H](CO)[C@@H](O)[C@H](O)[C@H]3O)CC2)[C@@H](O)[C@H](O)[C@H]1O	none (no result: ERa SRC1 inh, ERb SRC1 inh, ERa coact pot)
Cc1ccc2c(c1)cc(CN(CCc1ccccc1)C(=O)N1CCOCC1)c1nnnn12	ERa SRC1 inh 65[fluorescence artefact?]
COCc1cc(=O)n2c(-c3ccc(C)cc3)n[nH]c2n1	ERb SRC1 inh 59.8
O=C(CSCC(=O)NCc1ccco1)NCc1ccco1	none
O=C(NCc1ccco1)c1ccc(Cn2c(=O)c3ccccc3n(Cc3cccc(F)c3)c2=O)cc1	ERa SRC1 inh 67[fluorescence artefact?]
O=C(c1ccc([N+](=O)[O-])cc1)N(Cc1ccc(Br)cc1)N1C(=O)CCCC1=O	none
C/C(N)=C(/C#N)C(=O)CSc1nnc(COc2ccccc2Cl)o1	ERa SRC1 inh 58, ERb SRC1 inh 59
CCn1nnc(NC(=O)CSc2ccc(Cl)cc2)n1	ERa SRC1 inh 90, ERb SRC1 inh 82
CSCC[C@H](NC(=O)c1ccc(Cl)c(S(=O)(=O)N2CCCC2)c1)c1nc2ccccc2[nH]1	none
Cn1c(COc2ccccc2)nnc1SCc1nc2ccccc2[nH]1	Smad3 FoxH1 inh 94
CCOc1ccc2[nH]c(=O)c(CN(Cc3ccc(F)cc3)C(=O)N3CCCC3)cc2c1	ERa coact pot 331.0[fluorescence artefact?]
Cc1ccc(OCC(=O)Nc2ccc(-c3nc4ncccc4o3)cc2)c(C)c1	ERa SRC1 inh 51[fluorescence artefact?]
O=C(Oc1cccc(-c2cnc3ccccc3n2)c1)c1ccco1	ERa coact pot 311
CCCS(=O)(=O)O	none (no result: ERa SRC1 inh, ERb SRC1 inh, ERa coact pot)
CSc1ccc(S(=O)(=O)Nc2c(C)cccc2C)cc1	ERa SRC1 inh 55
CSc1nc(-c2ccccc2)nc2[nH]ccc(=O)c12	ERa SRC1 inh 52[fluorescence artefact?], ERa coact pot 317
O=C(Nc1nnc(-c2ccccc2)o1)c1ccc(Cl)cc1	none
Cc1ccc(Nc2nc3c(c(=O)[nH]c(=O)n3C)n2Cc2ccc(F)cc2)cc1	none
CCOC(=O)c1sc(NC(=O)c2c(C)nn(Cc3ccccc3)c2C)cc1C	ERa coact pot 201.9
COc1ccc([C@@H](Nc2ccccn2)c2cc(C(C)(C)C)cc(C(C)(C)C)c2O)cc1	Smad3 FoxH1 inh 69.4 (no result: ERa SRC1 inh, ERb SRC1 inh, ERa coact pot)
c1ccc(Cn2nnnc2CN2CCN(Cc3ccc4c(c3)OCO4)CC2)cc1	ERa coact pot 209
CCCNc1nc(N2CCOCC2)nc(N2CCOCC2)n1	ERb SRC1 inh 55
O=C(CSc1nnc(-c2cccnc2)n1-c1ccccc1)Nc1ccc2c(c1)OCO2	ERb SRC1 inh 57.4
Cc1ccc(C)c(-n2nnnc2SCC(=O)c2ccc3c(c2)NC(=O)CO3)c1	ERa coact pot 231.7[fluorescence artefact?]
CCC(c1nnnn1Cc1ccc2c(c1)OCO2)N1CCN(c2ccc(F)cc2)CC1 (stereo unspecified)	ERb SRC1 inh 79[fluorescence artefact?]
CCCCCn1c(=NC(C)=O)c(C#N)cc2c(=O)n3cccc(C)c3nc21	none
